Values joined by “and” are separate entries in the source; they are usually repeats but may differ in a detail not shown here. Identical values can stand only once. Records with an inconclusive call do not appear. Active and inactive are the calls of the source. The calls were made as follows: active = hit-call score of the fitted dose curve at least 0.9, where 1 is the maximum; inconclusive = response in the unintended direction; inactive = score below 0.9.

The nature of the experiment: TOX21_p53_BLA_p5_viability: Viability Assessment in the Tox21 HCT-116 p53 Agonism Beta-lactamase Assay, Phase 5 (AID 2283600). The essentials:
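HCT-116 p53 beta-lactamase reporter cells, 4000/well, were exposed to compound (pin transfer, 217-fold dilution) for 16 hours at 37C. Cellular ATP was read by CellTiter-Glo luminescence after 30 min at room temperature.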
As to `CCC(Cc1c(I)cc(I)c(N)c1I)C(=O)O` (stereo not drawn), the compound was classed as inactive.
With `CCCCOC(=O)[C@H](C)O`, the compound was classed as inactive.
As for `CC(=O)CCC(C)C`, the call was inactive.
For `O=C1C=CC(=O)N1c1ccccc1`, the AC50 was 74.9 µM (active).
On to `CC(C)OC=O`, for which the outcome was inactive.
On the same count and under the same terms, for `Cc1ccc(O)c(-n2nc3ccccc3n2)c1` the value was “inactive”.
As for `CC(C)Nc1ccc(NC(C)C)c2c1C(=O)c1ccccc1C2=O`, the compound was called inactive.
For the compound `CCOC(=O)C1CC(=O)C(=C(O)C2CC2)C(=O)C1` (stereo not drawn), the compound was called inactive.
In the case of `CCCCC(CC)COC(=O)c1ccc(N(C)C)cc1` (stereo not drawn), the compound was classed as inactive.
For the compound `OCC1CCCO1` (stereo not drawn), the call was inactive.
On to `F[Si-2](F)(F)(F)(F)F`, for which the outcome was inactive.
Turning to `CCN=C1C=CC(=C(c2ccc(N(CC)CC)cc2)c2ccc(N(CC)CC)cc2)c2ccccc21`, the AC50 is 69.4 µM (active).
For `C[C@]12CC[C@H]3C(=CCc4cc(O)ccc43)[C@@H]1CCC2=O`, the result was inactive.
As for `CCCCCCCC/C=C\CCCCCCCC(=O)N(C)CC(=O)O`, the half-maximal activity concentration (AC50) is 43.7 µM (active).
Consider `CCc1cc(Cc2cc(CC)c(N)c(CC)c2)cc(CC)c1N`, for which the compound was classed as inactive.
As to `CCOC(OCC)OCC`, the compound was called inactive.
In the case of `CCN=c1cc2oc3cc(NCC)c(C)cc3c(-c3ccccc3C(=O)OCC)c-2cc1C`, the half-maximal activity concentration (AC50) was 60.8 µM (active) and 63.2 µM (active).
`Cc1ccc([N+](=O)[O-])c(C)c1`: the compound was classed as inactive.

The record behind these values is PubChem BioAssay (EPA / NIEHS).
